Inconclusive results are not listed. The source made the active and inactive calls. Calls come from the whole dose curve; as a rule, active = well fitted curve in the direction sought with a large enough effect in the repeat runs; inconclusive = weak or mixed curves; inactive = no such curve, though single readings can be large; an effect the other way counts as inactive or inconclusive.
What was measured:
[1] = qHTS RealTime-Glo MT Cell Viability Assay in HEK293 cells - 16 hour (AID 1224872); note: nearly all actives have a fitted effect of over 50% in size; note: potency is the fitted concentration of half-maximal effect; for activity change, negative = cytotoxicity: top concentration of the series differs between compounds
Method in brief: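 Quantitative high-throughput screen of the Tox21 10K library in HEK293: cells and RealTime-Glo reagents plated together, compound added at 5 h, luminescence monitored through 40 h at 37 C.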

[2] = qHTS RealTime-Glo MT Cell Viability Assay in HepG2 cells - 8 hour (AID 1224873); note: nearly all actives have a fitted effect of over 55% in size; note: potency is the fitted concentration of half-maximal effect
Method in brief: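 HepG2 cells (600/well) mixed with RealTime-Glo MT reagent, settled 5 h at 37 C/5% CO2 before compound addition. Nonlytic NanoLuc luminescence from viable-cell prosubstrate reduction read repeatedly during 40 h treatment at 37 C.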

[3] = qHTS RealTime-Glo MT Cell Viability Assay in HEK293 cells - 40 hour (AID 1224874); conditions: RealTime-Glo luminescence; max response: hits give low values; note: nearly all actives have a fitted effect of over 50% in size; note: potency is the fitted concentration of half-maximal effect
Method in brief: (§1)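 600 cells/well were plated with the nonlytic NanoLuc/prosubstrate reagent, pre-incubated 5 h, then given 23 nL of compound in DMSO. Incubation at 37 C for 40 h, with luminescence from viable-cell-reduced substrate read repeatedly from 0 h.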

[4] = A CellTox Green Cytotoxicity Assay to monitor cytotoxicity in HEK293 cells - 24 hour (AID 1224875); note: nearly all actives have a fitted effect of over 45% in size; note: potency is the fitted concentration of half-maximal effect; for activity change: series mostly up to about 77 µM
Method in brief: (§2)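 HEK293 cells, 600/well, were preincubated 5 hours and then exposed to compounds at 37 C for up to 40 hours. A cell-impermeant cyanine dye staining dead-cell DNA was read by fluorescence at 0, 8, 16, 24, 32 and 40 h time points.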

[5] = A CellTox Green Cytotoxicity Assay to monitor cytotoxicity in HepG2 cells - 16 hour (AID 1224876); note: nearly all actives have a fitted effect of over 45% in size
Method in brief: (§3)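 HepG2 cells, 600/well, preincubated 5 h with CellTox Green dye, then exposed to Tox21 compounds in DMSO at 37 C for up to 40 h. Dead-cell DNA fluorescence read at the indicated time point.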

[6] = A CellTox Green Cytotoxicity Assay to monitor cytotoxicity in HepG2 cells - 24 hour (AID 1224878); note: nearly all actives have a fitted effect of over 45% in size; note: potency is the fitted concentration of half-maximal effect
Method in brief: as §3

[7] = A CellTox Green Cytotoxicity Assay to monitor cytotoxicity in HepG2 cells - 40 hour (AID 1224879); note: nearly all actives have a fitted effect of over 40% in size; note: potency is the fitted concentration of half-maximal effect
Method in brief: as §3

[8] = qHTS RealTime-Glo MT Cell Viability Assay in HEK293 cells - 0 hour (AID 1224880); note: top concentration of the series differs between compounds; nearly all actives have a fitted effect of over 45% in size
Method in brief: as §1

[9] = A CellTox Green Cytotoxicity Assay to monitor cytotoxicity in HEK293 cells - 32 hour (AID 1224881); note: nearly all actives have a fitted effect of over 40% in size
Method in brief: as §2

[10] = qHTS RealTime-Glo MT Cell Viability Assay in HepG2 cells - 32 hour (AID 1224877); note: nearly all actives have a fitted effect of over 55% in size; note: potency is the fitted concentration of half-maximal effect
Method in brief: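 Compound treatment began 5 h after plating HepG2 cells (600/well) with NanoLuc luciferase and prosubstrate. Plates stayed at 37 C for 40 h; luminescence was captured at six time points, 0 h through 40 h.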
% is set by controls: 0 for no effect and ±100 for the full control effect.

CCCCCCS
inactive: Potency [1] | Potency [2] | max response [3] 6.5% | Potency [4] | Potency [5] | Potency [6] | Potency [7] | Potency [8] | Potency [9]

C=C(C)C(=O)OCCC[Si](Cl)(Cl)Cl
inactive: Potency [1] | Potency [2] | max response [3] -5.22% | Potency [4] | Potency [5] | Potency [10] | Potency [7] | Potency [8] | Potency [9]

OCCCc1cccnc1
inactive: Potency [1] | Potency [2] | max response [3] -2.22% | Potency [4] | Potency [5] | Potency [6] | Potency [7] | Potency [8] | Potency [9]

c1ccc2c(c1)CCC2
inactive: Potency [1] | Potency [2] | max response [3] 5.18% | Potency [4] | Potency [10] | Potency [7] | Potency [8]

CCOCN(C(=O)CS(=O)(=O)O)c1c(C)cccc1CC
inactive: Potency [1] | Potency [2] | max response [3] 8.02% | Potency [4] | Potency [10] | Potency [6] | Potency [7] | Potency [8] | Potency [9]

CN(C)CCCN1c2ccccc2CCc2ccccc21
active: Potency [3] 54.9 µM | Potency [7] 54.9 µM
inactive: Potency [1] | Potency [2] | Potency [4] | Potency [10]

CCC(C)C(=O)OC (centres undefined)
inactive: Potency [1] | Potency [2] | max response [3] 4.5% | Potency [4] | Potency [10] | Potency [6] | Potency [7] | Potency [8] | Potency [9]

O=S(O)O
inactive: activity change, negative = cytotoxicity [1] 5.35% [at 15.8 µM] | viability change, negative = cytotoxic [2] 3.13% [at 15.8 µM] | max response [3] 7.9% | activity change [4] -0.851% [at 15.8 µM, hits give high values] | activity change, negative = cytotoxic [10] 4.15% [at 15.8 µM] | cytotoxicity [6] -9.86% [at 15.8 µM] | cytotoxicity increase [7] -12.9% [at 15.8 µM] | activity change, negative = cytotoxicity [8] 10.2% [at 15.8 µM] | cytotoxicity increase [9] 0.593% [at 15.8 µM]

O=C(O)CCCCCCC(=O)O
inactive: Potency [1] | Potency [2] | max response [3] 12.4% | Potency [4] | Potency [6] | Potency [7] | Potency [8] | Potency [9]

NCCCC(O)(P(=O)(O)O)P(=O)(O)O
inactive: Potency [1] | Potency [2] | max response [3] 12.2% | Potency [4] | Potency [10] | Potency [6] | Potency [7] | Potency [8] | Potency [9]

CN(C)CCN1CCOCC1
inactive: Potency [1] | Potency [2] | max response [3] 7.62% | Potency [4] | Potency [5] | Potency [7] | Potency [8]

CCCCCCCCCCCCCCCCCO
inactive: activity change, negative = cytotoxicity [1] -0.33% [at 15.8 µM] | viability change, negative = cytotoxic [2] 4.95% [at 15.8 µM] | max response [3] 0.671% | activity change [4] -19.9% [at 15.8 µM, hits give high values] | activity change, negative = cytotoxic [10] -2.69% [at 15.8 µM] | cytotoxicity [6] 1.75% [at 15.8 µM] | cytotoxicity increase [7] 4.05% [at 15.8 µM] | activity change, negative = cytotoxicity [8] -0.227% [at 15.8 µM] | cytotoxicity increase [9] -22.2% [at 15.8 µM]

CCc1c(Br)c(Br)c(Br)c(Br)c1Br
inactive: Potency [1] | Potency [2] | max response [3] 4.82% | Potency [4] | Potency [10] | Potency [6] | Potency [7] | Potency [8] | Potency [9]

Clc1cccnc1
inactive: Potency [1] | Potency [2] | max response [3] 0.202% | Potency [4] | Potency [10] | Potency [6] | Potency [7] | Potency [8] | Potency [9]

CC[N+](CC)(CC)Cc1ccccc1
inactive: Potency [1] | Potency [2] | max response [3] 3.38% | Potency [4] | Potency [10] | Potency [7] | Potency [8] | Potency [9]

C/C=C/C(=O)Oc1c(CCCCCC(C)C)cc([N+](=O)[O-])cc1[N+](=O)[O-]
inactive: Potency [8]
active: Potency [1] 19.5 µM | Potency [2] 21.9 µM | Potency [3] 7.76 µM | Potency [4] 38.9 µM | Potency [10] 38.9 µM | Potency [6] 38.9 µM | Potency [7] 38.9 µM
